The panel holds about 83,000 compounds, 20% with a hit somewhere; the sample as a whole holds those more often.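 Values shown are percent growth following 48 h exposure of cells in 96-well plates to a single concentration of compound; below 10 was considered active.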 Values without a mark were called inactive. Active and inactive are the calls of the source.
system: MCF7 breast; experiment: NCI-60 one-dose screen, 48 h (100 = growth as untreated, 0 = no growth, -100 = all killed); details: 10 µM

| Structure (SMILES) | growth |
| --- | --- |
| O=C(CSSCC(=O)c1ccc(Cl)cc1)c1ccc(Cl)cc1 | 86.7% |
| COc1ccc2c(c1)/C(=C\c1c[nH]c3ccc(OC)cc13)C(=O)N2 | 29.6% |
| Cc1cc(N(CCCNc2ccnc3cc(Cl)ccc23)Cc2cccs2)nc(Cl)n1 | 40.8% |
| COc1ccc(-c2nc3sc(C4CC4)nn3c2/C=C2/C(=O)Nc3ccc(OC)cc32)cc1 | 30.1% |
| COc1cc(-c2cc(/C=C/C(=O)c3ccc4c(c3)OCO4)[nH]n2)cc(OC)c1OC | 17.3% |
| CC[C@H](C)C(=O)O[C@H]1CCC=C2C=C[C@H](C)C(CCC3C[C@@H](O)CC(=O)O3)[C@H]21 (stereo not given in full) | 83.6% |
| CCOCCOCCOCCOCCOCCOCCOCCOCCOCCO (tested in a mixture with another compound) | 3.56% (active) |

system: HCT-116 colon; experiment: as above; details: 10 µM

| Structure (SMILES) | growth |
| --- | --- |
| COc1ccc(S(=O)(=O)Nc2c(/C=C\c3cc(OC)c(OC)c(OC)c3)ccc(OC)c2O)cc1 | -6.66% (active) |
| Cc1cn(C2CCCCO2)c(=O)nc1NO (stereo not given) | 111% |
| N=c1nc(N)ncn1-c1ccccc1 | 97.4% |
| CCCCCCCNc1nc(C=O)ncc1-c1ccc(C(F)(F)F)cc1 | 98.3% |
| C/C(N)=C(\C#N)C(=O)c1ccccc1 | 102% |
| CC1CC(=O)OC(C)C1 (stereo not given) | 104% |
| Cc1cc(=O)n2nnc3c4ccccc4ccc3n12 | 8.71% (active) |
| COc1ccc(-c2nn(-c3cccc(NC(=O)c4cc(C(F)(F)F)cc(C(F)(F)F)c4)c3)cc2-c2ccncc2)cc1Cl | 57.6% |
| Cc1ccc(S(=O)(=O)OCCN(CCOS(=O)(=O)c2ccc(C)cc2)c2c[nH]c(=O)[nH]c2=O)cc1 | 108% |
| O=C(Nc1ccc(Cl)cc1)N1NC(c2ccc(Cl)cc2)C=C1c1ccccc1 (stereo not given) | 104% |
| CCn1cc(C(=O)O)c(=O)c2cnc(N3CCCC3)nc21 | 96.9% |
| COc1ccc(C2=Nc3c(C)nn(-c4ccccc4)c3NC(c3ccc(Oc4ccnc5cc(Cl)ccc45)c(OC)c3)C2)cc1 (stereo not given) | 45.6% |
| Cn1c(N)c(N=Nc2ccc(S(=O)(=O)Nc3nccs3)cc2)c(=O)n(C)c1=O | 109% |
| COc1cc(-c2nc(-c3nnc(-c4ccccc4Cl)o3)c3ccccn23)cc(OC)c1OC | 97% |
| COc1ccc(-c2nc3sc(-c4ccc(OC)cc4)c(-c4ccc(OC)cc4)n3c2/C=C/c2ccc(C(C)C)cc2)cc1 | 94.4% |
| N#CSCC1CC(O)(c2ccccc2)CC(c2ccc(Cl)cc2)O1 (stereo not given) | 10.1% |
| CS(=O)(=O)Nc1cccc(-c2cc(-c3ccccc3Cl)c(C#N)c(N)n2)c1 | 21.8% |

| Structure (SMILES) | growth |
| --- | --- |
| O=C(/C=C/c1cc2ccccc2[nH]c1=O)c1ccc2c(c1)OCO2 | 81.6% |
| CC(C)(Cl)CCC1=C(Cl)C(=O)c2ccccc2C1=O | 17.2% |
| O=C1C(c2ccccc2)C2C=CC(C2)N1O (stereo not given) | 104% |
| CC(C)(C)NC/C(=C\c1ccccc1)C(=O)c1ccccc1 | -95.3% (active) |
| NC(=O)c1ccc(-c2cccc3c(=O)nc(N4CCOCC4)oc23)cc1 | 104% |
| COC(=O)C1(C)Cc2cc(OC(C)=O)c(OC(C)=O)cc2N1 (stereo not given) | 35.1% |
| CC(=O)c1nc2ccccc2n1CCN1CCN(C)CC1 | 11% |
| Nc1nccc(Nc2ccccc2)n1 | 109% |
| COc1cc(C2CC(c3ccc(Nc4ccnc5cc(Cl)ccc45)cc3)=NN2c2ccc(Cl)cc2)cc(OC)c1OC (stereo not given) | 46.6% |
| COc1cc(-c2cc(-c3cc4c([nH]c5ccccc54)c(-c4cc(OC)c(OC)c(OC)c4)n3)cc(-c3ccccc3)n2)cc(OC)c1OC | 57% |
| COc1ccc(-c2nsc3c2NC(=O)CC3c2ccc(F)cc2)cc1 (stereo not given) | 19.5% |
| ClC(Cl)(Cl)c1nc2nccnc2[nH]1 | 103% |
| COc1ccc(-c2cc(/C=C3\C(=O)Nc4ccc(Cl)cc43)[nH]n2)cc1OC | 73.2% |
| CCOC(=O)C1CCc2c(ccc3ccccc23)N1CCC#N (stereo not given) | 96.4% |
| CN(C)Cc1cn(-c2ncc(-c3ccc(C(F)(F)F)cc3)c(NC3CCCCCC3)n2)nn1 | 66.3% |
| O=C(CSSCC(=O)c1ccc(Cl)cc1)c1ccc(Cl)cc1 | 35.4% |

Reference: PubChem BioAssay (NCI)
